In all, about 110,000 compounds went through this assay and about 190 (0.17%) were called active. Cut-off read from the data, not from the text of the source: active = inhibition above about 50%; inactive = the rest. The entries come from a sample that favours actives as a whole. Potency and affinity values are given separately.
The compounds below were run against Dual specificity protein phosphatase 6 (Rattus norvegicus) (UniProt Q64346) (assay: inhibition of rat DUSP6 enzyme activity – biochemical, in vitro, primary screen (AID 425;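 note: plate controls were vehicle for no effect and reference inhibitor for full effect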)). Conditions: recombinant MKP-3 phosphatase activity, fluorescence; at 20 µM; hits give high values.
Sequence of Dual specificity protein phosphatase 6 (Rattus norvegicus) (Q64346 whole entry, looked up): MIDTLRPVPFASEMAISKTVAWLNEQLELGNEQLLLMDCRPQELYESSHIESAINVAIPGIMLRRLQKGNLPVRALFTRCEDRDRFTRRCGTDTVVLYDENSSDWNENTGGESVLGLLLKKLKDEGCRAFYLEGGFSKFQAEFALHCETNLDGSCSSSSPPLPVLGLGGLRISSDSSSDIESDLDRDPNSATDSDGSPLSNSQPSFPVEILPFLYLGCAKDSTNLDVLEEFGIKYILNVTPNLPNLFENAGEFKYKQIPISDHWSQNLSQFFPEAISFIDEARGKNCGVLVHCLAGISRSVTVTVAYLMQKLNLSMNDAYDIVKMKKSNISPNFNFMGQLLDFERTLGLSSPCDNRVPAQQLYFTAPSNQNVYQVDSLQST

Compound	inhibition
Cc1ccc(-c2ccc(C=C3C(=O)NC(=O)NC3=O)o2)c(Br)c1	26.6% (inactive)
O=C1NC(=S)S/C1=C\c1ccc(-c2ccc(Cl)c(C(=O)O)c2)o1	10.9% (inactive)
CCn1cc(C(=O)NC2CCCC2)c(=O)c2cc(S(=O)(=O)N3CCOCC3)ccc21	3.9% (inactive)
COc1ccc(/C=C(\NC(=O)c2ccccc2)C(=O)NCC(C)C)cc1OC	3% (inactive)
O=C(COc1ccc(Cl)cc1)Nc1nc(-c2ccc(Cl)cc2)cs1	2.6% (inactive)
O=C1OCCC1Sc1nc2ccccc2[nH]1 (stereo unspecified)	-11% (inactive)
CN1CCN(CCCn2cnc3c(=O)oc4ccccc4c32)CC1	-0.6% (inactive)
O=C(c1ccc(N2CCN(C(=O)c3ccccc3)CC2)cc1)c1cccc(F)c1	4.8% (inactive)
COn1c(C)c(C)c2c3nonc3ccc21	86.9% (active)
Cc1ccc(-c2ccccc2)n1-c1ccc(Cl)c(C(=O)O)c1	4.5% (inactive)
CCC(=O)N1CCc2cc(Br)cc(S(=O)(=O)N3CCN(C(=O)c4ccco4)CC3)c21	4.6% (inactive)
CCOC(=O)/C=C/CSc1nc2sc3c(c2c(=O)[nH]1)CCCC3	3.4% (inactive)
O=C1c2ccccc2-c2onc3ccc(Sc4ccccc4)c1c23	7.7% (inactive)
Cc1c(CN(C)C)c2c(n1C)C(=O)c1ccc(Br)cc1-2	1.2% (inactive)
COc1ccc2c(c1)c(=O)c(Br)c(C)n2Cc1ccccc1	-17.6% (inactive)
COc1cccc(C(=O)NNC(N)=O)c1	-2.5% (inactive)
Cc1ccccc1N(CC(=O)N1CCc2ccccc2C1)S(C)(=O)=O	2.4% (inactive)
CCc1ccc(N2C(=O)/C(=C/c3ccc(I)o3)C(=O)NC2=S)cc1	104% (active)
Cc1cccc(Nc2nc3c(s2)CCCC3)c1	95.3% (active)
COC(=O)c1ccccc1OCc1cccc(C)n1	-5.5% (inactive)
CN(c1ccc(C(=O)N2CCCCC2)cc1)S(=O)(=O)c1ccccc1	2.4% (inactive)
CCOC(=O)CNC(=O)CSc1nnc(Cn2cnc3ccccc32)n1C	-4.9% (inactive)
C=CCn1c(SCC(=O)NCc2cccs2)nnc1C1CCCCC1	-0.2% (inactive)

Compound	inhibition
O=c1/c(=C/c2ccc(-c3ccccc3[N+](=O)[O-])o2)sc2nc3cc(Br)cnc3n12	0.3% (inactive)
COc1ccc2c(c1OC)CN(C)CCc1cc3c(cc1C(O)C2)OCO3 (stereo unspecified)	-15.6% (inactive)
O=C(O)c1ccccc1NCN1C(=O)C2CC=C(Cl)CC2C1=O (stereo unspecified)	5.2% (inactive)
O=C1NN(c2ccccc2)C(=O)/C1=C/c1ccc([N+](=O)[O-])o1	56.6% (active)
O=C1/C(=C/c2ccc(-c3ccc(Cl)cc3C(=O)O)o2)Sc2ccccc21	7.4% (inactive)
CN(C)c1ccc(/C=C/C=C/c2cc[n+](CCCS(=O)(=O)[O-])cc2)cc1	5% (inactive)
O=C(Nc1ccccc1Cl)c1cccc(NC(=O)C(F)(F)F)c1	98.8% (active)
O=[N+]([O-])c1cccc(S(=O)(=O)/N=C(/Nc2ccccc2)c2ccccc2)c1	0.1% (inactive)
CCc1ccccc1OCCN(CC)CC	1.4% (inactive)
CCCCOC(=O)c1c(NC(=O)C2C3CCC(C3)C2C(=O)O)sc2c1CCCC2 (stereo unspecified)	0% (inactive)
O=c1oc2cc(O)c([N+](=O)[O-])cc2cc1-c1csc(-c2cc3ccccc3oc2=O)n1	85.1% (active)
O=C(O)c1cccc2c1NC(c1ccccc1Br)C1CC=CC21 (stereo unspecified)	15.1% (inactive)
O=C1NC(=O)C(=Cc2ccc(-c3cccc(Br)c3)o2)C(=O)N1	52.6% (active)
O=C1NC(=S)S/C1=C\c1ccccc1OS(=O)(=O)c1ccc([N+](=O)[O-])cc1	1.6% (inactive)
O=C(Nc1ccc(Cl)c(Cl)c1)Nc1nnc(-c2ccccc2)s1	-2.8% (inactive)
Cc1ccc(C)n1-c1ccc(O)c(C(=O)O)c1	100% (active)
O=C1c2ccccc2-c2onc3ccc(N4CCCCC4)c1c23	10.8% (inactive)
O=C(Nc1ccc(-c2nc3ccccc3[nH]2)cc1)c1ccccc1	-0.7% (inactive)
Cc1ccc(-c2ccccc2)n1-c1cccc(C(=O)O)c1	2.4% (inactive)
Cc1cc([N+](=O)[O-])ccc1N1C(=O)c2ccccc2C1=O	-1.5% (inactive)
CC(=O)NN1C(=O)/C(=C/c2cc3c(cc2[N+](=O)[O-])OCO3)SC1=S	119% (active)
Cc1cc(Br)cc(C)c1NC(=O)c1ccc2c(c1)OCCO2	82.6% (active)
O=[N+]([O-])c1ccc(C=Nc2ccc(Oc3ccccc3)cc2)s1	0.3% (inactive)

Reference: PubChem BioAssay AID425 (Sanford-Burnham Center for Chemical Genomics, 2006)
